From PubChem BioAssay (NCATS) come the findings set out here.

Results filed as inconclusive are left out. The source made the active and inactive calls. Calls follow the shape of the dose curve; as a rule, active = well fitted curve in the direction sought with a large enough effect; inconclusive = small, poorly fitted or top-dose-only effect, or another doubt; inactive = no such curve, though single readings can be large; an effect the other way counts as inactive or inconclusive.

Assay [1] deals with ATP-dependent 6-phosphofructokinase (Trypanosoma brucei brucei) (UniProt O15648). As to the kind of experiment: qHTS Validation Assay to Find Inhibitors of T. brucei phosphofructokinase (AID 485368). Also: potency is read from the fitted curve at half-maximal effect. Summed up: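 Enzyme reaction in triethanolamine buffer pH 8.0 with 5 mM MgCl2, 0.01% Tween20 and 0.1% BSA; PFK 1.25 nM, F6P 0.5 mM, ATP 0.1 mM, 45 min RT. ADP quantified by ADP-Glo.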
ATP-dependent 6-phosphofructokinase (Trypanosoma brucei brucei), sequence (O15648 whole entry, looked up): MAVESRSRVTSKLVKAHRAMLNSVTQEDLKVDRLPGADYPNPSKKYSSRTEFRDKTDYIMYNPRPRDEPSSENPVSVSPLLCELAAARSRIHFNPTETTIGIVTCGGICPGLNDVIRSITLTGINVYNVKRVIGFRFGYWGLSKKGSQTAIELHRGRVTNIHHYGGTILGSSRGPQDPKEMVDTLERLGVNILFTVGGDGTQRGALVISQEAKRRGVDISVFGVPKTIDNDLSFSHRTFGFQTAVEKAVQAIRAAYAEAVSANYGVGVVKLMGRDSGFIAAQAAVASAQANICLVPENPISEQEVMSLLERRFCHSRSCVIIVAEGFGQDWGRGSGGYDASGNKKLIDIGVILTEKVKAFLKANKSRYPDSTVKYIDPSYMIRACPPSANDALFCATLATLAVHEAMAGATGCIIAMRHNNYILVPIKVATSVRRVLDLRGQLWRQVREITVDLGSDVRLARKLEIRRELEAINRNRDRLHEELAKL

Assay [2] concerns the target Thioredoxin reductase 1, cytoplasmic (Rattus norvegicus) (UniProt O89049). Put plainly: qHTS Assay for Substrates of Mammalian Selenoprotein Thioredoxin Reductase 1 (TrxR1) (AID 488772).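 Also: NADPH fluorescence in the first read after selenite addition and not the 8 min delta; a drop in NADPH fluorescence below the no-compound background marks a TrxR1 substrate.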 Also: potency is read from the fitted curve at half-maximal effect. In a few lines:
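Quantitative HTS in Tris-HCl buffer at pH 7.5 with EDTA and Tween-20, using rat TrxR1, 400 uM NADPH and 400 uM selenite (final). A fall in initial NADPH fluorescence relative to background marked substrate behaviour.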

For assay [3] the target is unchanged. Put plainly: qHTS Assay for Inhibitors of Mammalian Selenoprotein Thioredoxin Reductase 1 (TrxR1) (AID 488773). Also: nearly all actives have a fitted effect of over 40% in size. Also: potency is read from the fitted curve at half-maximal effect. The conditions noted are these: Potency: inhibition. In a few lines:
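Steps: enzyme (90 nM) plus NADPH (400 uM final), 5 min at ~22 deg C; compound added, 15 min; selenite (400 uM final) added; fluorescence followed for 8 min. Concentration-response curves derived from the normalized delta values.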

Assay [4] concerns the target Flap endonuclease 1 (Homo sapiens) (UniProt P39748). Put plainly: qHTS Validation Assay for the Inhibitors of Human Flap endonuclease 1 (FEN1) (AID 488816). Also: potency is read from the fitted curve at half-maximal effect. In a few lines:
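Readings taken at 0 and 15 min after starting the reaction with 50 nM (final) substrate supplied the signal. Compounds had first sat with 10 nM FEN1 reagent for 15 min at room temperature. Values come from Hill-equation concentration-response fits.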

Assay [5] concerns the target M-phase phosphoprotein 8 (Homo sapiens) (UniProt Q99549). As to the kind of experiment: qHTS Validation Assay for Inhibitors for MPP8 Chromodomain Interactions with Methylated Histone Tails (AID 488949). Also: nearly all actives have a fitted effect of over 55% in size. Also: potency is read from the fitted curve at half-maximal effect. In a few lines:
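MPP8 (50 nM) was pre-bound to 50 nM biotinylated H3(1-18)K9me3 peptide in PBS pH 7.4 with 0.01% Tween-20. Compounds were then added for 30 min at room temperature, and complex disruption was read by AlphaScreen with streptavidin donor and nickel-chelate acceptor beads.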

Assay [6] concerns the target Methanococcus maripaludis chaperonin (MmCpn) (UniProt Q6LX38). As to the kind of experiment: High-Throughput Screening for Modulators of Cytosolic Chaperonin Activity: MmCpn Primary Screen (AID 488978).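 Also: 50 nM MmCpn enzyme hydrolysing 30 µM ATP at 37 °C.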 In a few lines: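 MmCpn at 50 nM final was preincubated 5 min at RT with compound. ATP was then added at 30 uM final for 10 min at 37 C. ADP formed was detected by Transcreener HTRF (665/590 nm).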

In assay [7] the target is Chromobox protein homolog 1 (Homo sapiens) (UniProt P83916). As to the kind of experiment: qHTS Validation Assay for Inhibitors of HP1-beta Chromodomain Interactions with Methylated Histone Tails (AID 488953). Also: nearly all actives have a fitted effect of over 50% in size. Also: potency is read from the fitted curve at half-maximal effect. Summed up: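 HP1-beta (50 nM) was preincubated 30 min at room temperature with biotinylated H3(1-18)K9me3 peptide (50 nM) in PBS pH 7.4, 0.01% Tween-20, then with compounds 30 min. AlphaScreen signal was read after streptavidin donor/nickel chelate acceptor beads (10 ug/mL final).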
Chromobox protein homolog 1 (Homo sapiens), sequence (P83916 whole entry, looked up): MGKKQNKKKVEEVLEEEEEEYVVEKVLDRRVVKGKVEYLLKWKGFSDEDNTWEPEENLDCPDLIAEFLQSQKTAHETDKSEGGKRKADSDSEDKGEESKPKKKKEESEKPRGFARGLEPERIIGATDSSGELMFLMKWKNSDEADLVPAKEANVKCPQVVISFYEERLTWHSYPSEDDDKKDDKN

In assay [8] the target is Transient receptor potential cation channel subfamily V member 1 (Homo sapiens) (UniProt Q8NER1). Put plainly: HTS Assay for Compounds that Act as Enhancers of the Vanilloid Receptor 1 (AID 488979). Summed up: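 Calcium influx kinetics via Fluo-8 (480/520 nm) in TRPV1-expressing cells, 2000/well cultured overnight at 35.5C. Compound-alone read 3 min (agonist phase), followed by EC20 capsaicin challenge for 2 min (enhancer phase).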
Transient receptor potential cation channel subfamily V member 1 (Homo sapiens), sequence (Q8NER1 whole entry, looked up): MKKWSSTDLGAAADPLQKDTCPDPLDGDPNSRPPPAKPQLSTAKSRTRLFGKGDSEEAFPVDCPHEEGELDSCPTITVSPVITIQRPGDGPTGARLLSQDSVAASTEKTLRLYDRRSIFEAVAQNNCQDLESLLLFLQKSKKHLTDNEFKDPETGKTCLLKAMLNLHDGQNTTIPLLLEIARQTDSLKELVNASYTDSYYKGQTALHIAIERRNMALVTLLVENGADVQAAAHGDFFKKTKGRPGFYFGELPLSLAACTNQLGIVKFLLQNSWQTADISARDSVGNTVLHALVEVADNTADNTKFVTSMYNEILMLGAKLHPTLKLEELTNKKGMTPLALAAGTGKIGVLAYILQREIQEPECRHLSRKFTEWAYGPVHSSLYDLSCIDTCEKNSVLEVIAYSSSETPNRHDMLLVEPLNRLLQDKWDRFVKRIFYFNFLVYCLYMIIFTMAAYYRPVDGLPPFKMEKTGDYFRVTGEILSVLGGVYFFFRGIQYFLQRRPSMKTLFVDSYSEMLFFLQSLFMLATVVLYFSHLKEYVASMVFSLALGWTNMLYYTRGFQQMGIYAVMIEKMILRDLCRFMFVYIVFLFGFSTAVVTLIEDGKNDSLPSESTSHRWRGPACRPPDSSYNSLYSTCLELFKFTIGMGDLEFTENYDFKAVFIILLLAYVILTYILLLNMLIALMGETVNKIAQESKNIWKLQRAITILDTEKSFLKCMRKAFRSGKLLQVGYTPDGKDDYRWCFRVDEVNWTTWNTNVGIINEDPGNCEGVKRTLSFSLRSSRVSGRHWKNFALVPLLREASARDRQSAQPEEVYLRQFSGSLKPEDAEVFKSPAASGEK

Assay [9] can be described thus: Quantitative high throughput screen for delayed death inhibitors of the malarial parasite plastid, 48 hour incubation (AID 488752). Also: nearly all actives have a fitted effect of over 65% in size. Summed up: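 Erythrocytes infected with P. falciparum carrying an integrated firefly luciferase reporter (2% hematocrit, 0.1% parasitemia final) were exposed to compounds in RPMI 1640/0.5% Albumax for 48 h at 37 C, 5% CO2. Growth inhibition was scored as reduced luminescence.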

Flap endonuclease 1 (Homo sapiens), sequence (P39748 whole entry, looked up): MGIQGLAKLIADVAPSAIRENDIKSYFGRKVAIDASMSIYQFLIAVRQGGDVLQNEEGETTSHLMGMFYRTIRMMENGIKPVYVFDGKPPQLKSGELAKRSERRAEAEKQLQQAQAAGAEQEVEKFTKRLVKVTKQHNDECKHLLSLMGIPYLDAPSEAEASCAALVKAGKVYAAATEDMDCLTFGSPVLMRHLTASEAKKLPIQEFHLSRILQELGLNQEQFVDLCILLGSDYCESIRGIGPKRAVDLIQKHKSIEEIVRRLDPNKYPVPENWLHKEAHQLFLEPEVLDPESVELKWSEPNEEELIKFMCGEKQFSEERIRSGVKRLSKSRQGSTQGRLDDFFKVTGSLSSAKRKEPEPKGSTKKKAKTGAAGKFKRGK
Methanococcus maripaludis chaperonin (MmCpn), sequence (Q6LX38 1-543): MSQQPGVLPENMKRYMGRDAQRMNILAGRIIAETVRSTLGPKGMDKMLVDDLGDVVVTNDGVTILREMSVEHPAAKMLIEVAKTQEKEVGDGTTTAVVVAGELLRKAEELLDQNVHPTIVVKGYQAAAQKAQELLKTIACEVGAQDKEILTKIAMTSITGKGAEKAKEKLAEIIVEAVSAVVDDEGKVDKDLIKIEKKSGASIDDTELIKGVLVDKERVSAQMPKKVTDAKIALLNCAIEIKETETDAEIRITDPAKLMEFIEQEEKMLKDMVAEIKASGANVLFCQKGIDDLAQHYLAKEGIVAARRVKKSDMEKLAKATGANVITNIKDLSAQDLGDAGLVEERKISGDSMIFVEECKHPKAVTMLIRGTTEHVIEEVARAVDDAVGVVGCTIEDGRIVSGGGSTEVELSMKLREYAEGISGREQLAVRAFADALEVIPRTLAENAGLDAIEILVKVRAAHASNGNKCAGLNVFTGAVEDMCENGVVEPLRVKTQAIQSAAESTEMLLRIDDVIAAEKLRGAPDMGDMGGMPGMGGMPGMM
Thioredoxin reductase 1, cytoplasmic (Rattus norvegicus), sequence (O89049 whole entry, looked up): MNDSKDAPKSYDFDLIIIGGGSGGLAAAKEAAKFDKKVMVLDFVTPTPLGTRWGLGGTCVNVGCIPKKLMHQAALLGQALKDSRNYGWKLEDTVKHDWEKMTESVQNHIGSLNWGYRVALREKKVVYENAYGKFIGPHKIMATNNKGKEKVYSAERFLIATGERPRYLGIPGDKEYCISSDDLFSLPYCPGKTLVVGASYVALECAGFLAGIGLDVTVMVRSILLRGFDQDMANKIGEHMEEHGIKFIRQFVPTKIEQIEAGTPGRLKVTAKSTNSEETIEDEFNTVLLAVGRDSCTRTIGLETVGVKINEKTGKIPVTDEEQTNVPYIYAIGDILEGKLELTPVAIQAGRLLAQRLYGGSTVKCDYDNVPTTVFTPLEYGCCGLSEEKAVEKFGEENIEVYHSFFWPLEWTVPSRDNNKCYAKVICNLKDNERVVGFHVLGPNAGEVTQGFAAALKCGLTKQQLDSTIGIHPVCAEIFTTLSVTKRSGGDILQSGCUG
M-phase phosphoprotein 8 (Homo sapiens), sequence (Q99549 whole entry, looked up): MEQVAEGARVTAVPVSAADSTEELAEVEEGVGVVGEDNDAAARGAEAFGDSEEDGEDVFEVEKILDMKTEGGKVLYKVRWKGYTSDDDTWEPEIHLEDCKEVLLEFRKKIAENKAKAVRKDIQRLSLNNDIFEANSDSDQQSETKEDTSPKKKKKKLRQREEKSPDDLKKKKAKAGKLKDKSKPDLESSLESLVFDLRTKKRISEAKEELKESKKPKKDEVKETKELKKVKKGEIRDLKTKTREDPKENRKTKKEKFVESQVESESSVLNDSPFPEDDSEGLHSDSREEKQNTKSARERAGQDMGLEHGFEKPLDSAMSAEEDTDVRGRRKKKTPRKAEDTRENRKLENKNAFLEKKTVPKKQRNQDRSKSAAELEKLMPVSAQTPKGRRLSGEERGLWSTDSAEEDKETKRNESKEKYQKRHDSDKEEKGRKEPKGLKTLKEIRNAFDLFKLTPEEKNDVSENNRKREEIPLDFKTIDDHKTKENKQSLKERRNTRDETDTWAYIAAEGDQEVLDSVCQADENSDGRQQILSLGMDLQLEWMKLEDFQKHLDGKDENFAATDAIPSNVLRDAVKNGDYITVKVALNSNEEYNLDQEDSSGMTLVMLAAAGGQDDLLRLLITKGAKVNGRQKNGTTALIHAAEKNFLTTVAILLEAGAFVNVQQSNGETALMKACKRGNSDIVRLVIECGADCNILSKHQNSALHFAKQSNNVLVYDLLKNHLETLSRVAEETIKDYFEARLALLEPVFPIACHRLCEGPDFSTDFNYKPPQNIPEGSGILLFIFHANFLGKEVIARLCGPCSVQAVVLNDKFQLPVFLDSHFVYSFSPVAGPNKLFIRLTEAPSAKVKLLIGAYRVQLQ

Take `CSc1ccccc1N1CCN(CCCCCC(=O)NC2CCCc3ccccc32)CC1` (centres undefined): the Potency entry in assay [1], in assay [2], in [3], in [4] and in assay [5] was “inactive” each time. The outcome in assay [6] was inactive.
For `NC[C@H]1O[C@@H](n2cnc3c(N)ncnc32)[C@H](O)[C@@H]1O`, the Potency entry in assay [1], in assay [2], in [3], in assay [4] and in assay [7] was “inactive” in each case. Besides, the compound was classed as inactive in [6].
`CN1CCc2cccc3c2C1Cc1ccc(O)c(O)c1-3` (centres undefined): the Potency in assay [1] was 12 µM (active); in assay [3] it was 9.47 µM (active). For the same compound, in assay [2], the Potency entry is “inactive”. Further, the compound was classed as inactive in assay [6] and in assay [8].
Consider `OCC1O[C@H]([S-])[C@H](O)[C@@H](O)[C@@H]1O.[Au+]` (some centres undefined), for which the Potency is 2.69 µM (active) in assay [1], 0.0752 µM (active) in assay [3], 1.5 µM (active) in assay [4] and 1.5 µM (active) in [5]. Besides, the Potency result in assay [2] is “inactive”. The result in assay [6] was inactive.
Regarding `CNC(=O)[C@H]1O[C@@H](n2cnc3c(NCc4ccc(N)cc4)ncnc32)[C@H](O)[C@@H]1O`, the Potency result in assay [1], in [2], in assay [4], in assay [5] and in assay [7] was “inactive” each time. Besides, the call in assay [6] was inactive.
For `CN1CC(=O)N/C1=N/C(=O)Nc1cccc(Cl)c1`, the Potency result in assay [1], in assay [2], in assay [3], in assay [4], in assay [5] and in assay [7] was “inactive” in each case. In addition, the compound was called inactive in [6].
For `O=C1C(SCCO)=C(SCCO)C(=O)c2ccccc21`, the Potency in [1] was 12 µM (active); in [2], 16.8 µM (active); in assay [3], 26.7 µM (active); in assay [7] it was 10 µM (active). For the same compound, the Potency entry in assay [5] was “inactive”. The outcome in [6] and in assay [8] was inactive.
In the case of `CC(C)ON([C@@H](C(=O)NO)C(C)C)S(=O)(=O)c1ccc(-c2ccccc2)cc1`, the Potency result in assay [1], in [2], in assay [3], in assay [4] and in [5] was “inactive” in each case. In addition, the compound was classed as inactive in assay [6].
Regarding `COc1cc(SC)ccc1C(=O)N1CCC(Cc2ccccc2)CC1`, the Potency result in [1], in assay [2], in [3], in [4] and in assay [7] was “inactive” each time. Moreover, in [6], the compound was called inactive.
`Nc1ncnc2c1ncn2[C@@H]1O[C@H](COP(=O)(O)CP(=O)(O)OP(=O)(O)O)[C@@H](O)[C@H]1O`: the Potency entry in [1], in [2], in assay [3], in assay [4] and in assay [7] was “inactive” throughout. Moreover, the result in [6] was inactive.
As to `CCCC1(C)C(C#N)(C#N)C1(C#N)C#N`, the Potency entry in assay [1], in assay [2], in [4], in assay [5] and in assay [7] was “inactive” in each case. The Potency in [3] is 10.6 µM (active). For the same compound, the result in [6] was inactive.
As to `CC(C)NCC(O)COc1cccc2ccccc12` (centres undefined), the Potency result in [1], in assay [2], in assay [3], in [5] and in [7] was “inactive” throughout. Also, the compound was classed as inactive in assay [6].
Take `CCC1C(=O)OCC1Cc1cncn1C` (centres undefined): the Potency entry in [1], in [2] and in assay [7] was “inactive” throughout. In assay [6], the outcome was inactive.
On to `NC(=S)c1ccc[n+]([C@@H]2O[C@@H](COP(=O)([O-])OP(=O)(O)OC[C@H]3O[C@@H](n4cnc5c(N)ncnc54)[C@H](OP(=O)(O)O)[C@@H]3O)C(O)C2O)c1` (some centres undefined), for which the Potency result in [1], in assay [2], in assay [3] and in assay [4] was “inactive” each time. The Potency in assay [7] was 89.1 µM (active). Also, the call in [6] was inactive.
For `C=C[C@H]1CN2CC[C@@H]1C[C@@H]2[C@@H](O)c1ccnc2ccc(OC)cc12`, the Potency result in [1] and in assay [2] was “inactive” throughout. Moreover, the call in [6] was inactive.
For `NC(=O)C1=CN(C2OC(COP(=O)(O)OP(=O)(O)OC[C@H]3O[C@@H](n4cnc5c(N)ncnc54)[C@H](OP(=O)(O)O)[C@@H]3O)C(O)C2O)C=CC1` (some centres undefined), the Potency entry in assay [1], in assay [2], in assay [3], in assay [4] and in [5] was “inactive” throughout. The compound was classed as inactive in assay [6].
With `O=c1[nH]c2cc(C(F)(F)F)ccc2n1-c1cc(C(F)(F)F)ccc1O`, the Potency result in [1], in [3], in assay [4] and in [5] was “inactive” each time. The compound was classed as inactive in assay [6] and in assay [8].
On to `CCCCC/C=C\CC(O)/C=C/c1cccc(CC(O)CCCCO)n1` (centres undefined), for which the Potency result in assay [1], in [9], in assay [2], in assay [4] and in assay [5] was “inactive” throughout. Also, the call in [6] and in [8] was inactive.
Turning to `Fc1cccc(/C=N/N=C/c2cccc(F)c2)c1`, the Potency result in assay [1], in assay [2], in [3], in assay [4], in assay [5] and in [7] was “inactive” each time. The outcome in assay [6] and in assay [8] was inactive.
With `N=c1ccn2c(n1)O[C@H]1[C@H](O)[C@@H](CO)O[C@H]12`, the Potency result in assay [1], in [2], in assay [3], in [4], in [5] and in assay [7] was “inactive” throughout. For the same compound, the result in assay [6] was inactive.
`Nc1nc(Cl)nc2c1ncn2[C@@H]1O[C@H](CO)[C@@H](O)[C@H]1O`: the Potency entry in assay [1], in assay [2], in assay [3], in assay [4], in [5] and in assay [7] was “inactive” throughout. Further, the outcome in assay [6] was inactive.
For `O=C1NC(=O)/C(=C/c2ccc3nccnc3c2)S1`, the Potency result in assay [1], in assay [2], in assay [3], in [4], in assay [5] and in assay [7] was “inactive” in each case. Besides, the compound was classed as inactive in assay [6].
Consider `CC(=O)/C=C1\C(=O)N(C)c2ccccc21`, for which the Potency entry in [1], in assay [2], in assay [4] and in assay [5] was “inactive” each time. In addition, the Potency is 29.9 µM (active) in [3] and 0.0532 µM (active) in assay [7]. Moreover, the compound was classed as inactive in assay [6].
Take `CCN(CC)c1ncnc2c1ncn2[C@@H]1O[C@H](COP(=O)(O)OP(=O)(O)C(Br)(Br)P(=O)(O)O)[C@@H](O)[C@H]1O`: the Potency entry in assay [1], in assay [2], in [3], in [4] and in assay [7] was “inactive” throughout. Also, the call in assay [6] was inactive.
As for `O=[N+]([O-])c1ccc(CSc2ncnc3c2ncn3[C@@H]2O[C@H](CO)[C@@H](O)[C@H]2O)cc1`, the Potency in [1] was 15.1 µM (active). Also, the Potency result in [2], in [3], in [4] and in assay [7] was “inactive” each time. The outcome in [6] was inactive.
On to `CO/N=C(\C(=O)N[C@@H]1C(=O)N2C(C(=O)O)=C(COC(C)=O)CS[C@H]12)c1csc(N)n1`, for which the Potency in assay [1] was 8.49 µM (active); in [7] it was 50.1 µM (active). Also, the Potency entry in assay [4] was “inactive”. In addition, in assay [6], the call was inactive.
In the case of `COc1ccccc1N1CCN(CCN(C(=O)c2ccc(I)cc2)c2ccccn2)CC1`, the Potency result in assay [1], in assay [2], in assay [3], in [4] and in [5] was “inactive” throughout. Moreover, the call in assay [6] was inactive.
`Oc1cc(O)cc(/C=C/c2ccc(O)c(O)c2)c1`: the Potency in [1] was 3.79 µM (active); in assay [4], 0.844 µM (active); in assay [5], 39.8 µM (active); in assay [7], 44.7 µM (active). The Potency result in [2] was “inactive”. Besides, the call in [6] and in [8] was inactive.
In the case of `CCCCCCCCc1ccc(-c2ccc(C(=O)O)cc2)cc1`, the Potency result in assay [1], in assay [2], in assay [3], in assay [4], in [5] and in assay [7] was “inactive” throughout. The outcome in [6] was inactive.
As for `Clc1ccc(N2CCN(Cc3cc4ccccn4n3)CC2)cc1`, the Potency result in assay [1], in [2], in assay [3], in [4] and in assay [5] was “inactive” in each case. Further, in [6], the compound was called inactive.
